Screening results (PubChem BioAssay)
An excerpt weighted towards active compounds, which were near 12% of everything screened.
JMJD2A Tudor inh: qHTS Assay for Inhibitors of JMJD2A-Tudor Domain; Lysine-specific demethylase 4A (Homo sapiens), O75164; AlphaScreen JMJD2A-Tudor / H3K4me3 peptide binding; Potency, µM (top dose mostly 114 µM), without a hit: at the highest dose activity change, negative = inhibition, usual class: inhibitors; actives 4.4% (n = 390,000); AID 504339, 2011; also: % is scaled to controls: 0 for no effect and ±100 for the full control effect; nearly all actives have a fitted effect of over 50% in size
BAZ2B block: qHTS Assay for Inhibitors of BAZ2B; Potency, µM (titrated, usually from 114 µM), for inactives: top-dose activity change, negative = inhibition, hits mostly inhibitors; AlphaScreen BAZ2B-H3K14Ac peptide displacement; AID 504333, 2011; actives 4.4% (n = 360,000); Bromodomain adjacent to zinc finger domain protein 2B (Homo sapiens), Q9UIF8; also: % is scaled to controls: 0 for no effect and ±100 for the full control effect; nearly all actives have a fitted effect of over 60% in size
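Inhibition is scored as reduced AlphaScreen emission. The BAZ2B/b-H3(5-23)K14Ac complex (50 nM each) in PBS pH 7.4, 0.01% Tween-20 meets compound (up to 110 uM) for 30 min at RT before bead addition.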
HP1b chromo inh: HTS for Inhibitors of HP1-beta Chromodomain Interactions with Methylated Histone Tails; AlphaScreen HP1-beta / biotin-H3K9me3 peptide binding; AID 540317, 2011; Potency, µM (highest dose often 114 µM), for inactives: top-dose activity change, negative = inhibition, usual class: inhibitors; Chromobox protein homolog 1 (Homo sapiens), P83916; actives 0.56% (n = 390,000); also: nearly all actives have a fitted effect of over 70% in size
Target sequence (P83916 whole entry, looked up): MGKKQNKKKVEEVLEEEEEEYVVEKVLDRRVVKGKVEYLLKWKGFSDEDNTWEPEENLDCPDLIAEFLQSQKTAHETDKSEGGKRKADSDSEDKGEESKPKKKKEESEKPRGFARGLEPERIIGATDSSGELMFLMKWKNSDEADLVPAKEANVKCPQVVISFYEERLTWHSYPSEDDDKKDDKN
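AlphaScreen: HP1-beta (50 nM) preformed 30 min with biotin-H3(1-18)K9me3 peptide (50 nM) in PBS pH 7.4, 0.01% Tween-20. Compound added for 30 min at RT, then streptavidin donor/nickel chelate acceptor beads (10 ug/mL) for 30 min.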
L3MBTL1 block: qHTS Assay for the Inhibitors of L3MBTL1 | AlphaScreen L3MBTL1–H3K9me1 peptide binding | Potency, µM (titrated, usually from 57.1 µM), for inactives: at the top dose activity, negative = inhibition, most hits filed as inhibitors | actives 0.66% (n = 230,000); also: % is scaled to controls: 0 for no effect and ±100 for the full control effect; nearly all actives have a fitted effect of over 60% in size
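AlphaScreen assay: L3MBTL1 (50 nM final) was preincubated 30 min at room temperature with biotinylated H3(1-15)K9me1 peptide (75 nM final), then 30 min with library compounds; streptavidin donor and nickel chelate acceptor beads (10 ug/mL final) added, 30 min dark.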
Sfp PPTase inh: qHTS Assay for Inhibitors of Bacillus subtilis Sfp phosphopantetheinyl transferase (PPTase); 4'-phosphopantetheinyl transferase ffp (Bacillus subtilis), Q9F4F7; Biochemical Sfp PPTase activity, qHTS; Potency, µM, inactives show largest response in the series, negative = inhibition, usual class: inhibitors; actives 3.5% (n = 310,000);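 also: the enzyme is Sfp with the accession as filed and its product quenches rhodamine fluorescence; 0% = enzyme reaction without inhibitor and -100% = no enzyme wells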
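Sfp 15 nM + cpd, 15 min RT; start w/ rhodamine-CoA 5 uM, BHQ-2-YbbR 12.5 uM (final); 50 mM Hepes pH 7.6, 10 mM MgCl2, 0.01% NP-40, 0.01% BSA; read 525/598 nm at 0 and 30 min.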
G9a block: qHTS Assay for Inhibitors of Histone Lysine Methyltransferase G9a; Potency, µM (series often up to 102 µM), for inactives: top-dose activity, negative = inhibition, most hits filed as inhibitors; G9a H3K9 monomethylation, AlphaScreen, 2 h; actives 8.8% (n = 350,000); AID 504332, 2011; also: % is scaled to controls: 0 for no effect and ±100 for the full control effect; nearly all actives have a fitted effect of over 75% in size
Target sequence (Q96KQ7 913-1193 limits assumed): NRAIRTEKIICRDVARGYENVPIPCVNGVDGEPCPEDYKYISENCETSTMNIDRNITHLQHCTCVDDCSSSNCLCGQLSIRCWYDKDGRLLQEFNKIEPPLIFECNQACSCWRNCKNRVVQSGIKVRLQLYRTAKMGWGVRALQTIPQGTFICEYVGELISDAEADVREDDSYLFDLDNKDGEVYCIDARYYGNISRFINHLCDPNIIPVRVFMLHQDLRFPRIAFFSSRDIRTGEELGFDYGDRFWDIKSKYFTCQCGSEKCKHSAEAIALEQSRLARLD
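AlphaScreen read-out: biotin-H3K9 peptide (500 nM) methylation by 20 nM enzyme with 20 uM SAM, 2 h at room temperature after 15 min compound preincubation; anti-monomethyl H3K9 antibody plus donor/acceptor beads, 10 min dark.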
* hit, by the source's call; ? = inconclusive; · = no result given; ! = not active in a repeat; [ ] = dose if it differs, or a comment. Calls follow the shape of the dose curve; as a rule, active = well fitted curve in the direction sought with a large enough effect; inconclusive = small, poorly fitted or top-dose-only effect, or another doubt; inactive = no such curve, though single readings can be large; an effect the other way counts as inactive or inconclusive. Potency is read from the fitted curve at half-maximal effect.

SMILES	JMJD2A Tudor inh	BAZ2B block	HP1b chromo inh	L3MBTL1 block	Sfp PPTase inh	G9a block
COc1ccc(N2CCN(CC(O)COc3ccccc3[N+](=O)[O-])CC2)cc1 (stereo not drawn)	28.2µM*	?	?	-4.2%	12.2%	?
O=C(NCc1ccco1)C1Cc2ccccc2CN1S(=O)(=O)c1ccccc1F (stereo not drawn)	39.8µM*	·	?	·	·	·
COc1cc2c(cc1OC)C(SC)=NC(C)(C)C2	3.9%	2.4%	35.0%	-1.6%	-1.0%	-10.5%[59 µM]
Cc1ccc(C(=O)NNC(=O)CSc2nc(N)cc(N)n2)cc1	-17.0%[57.1 µM]	3.4%	?	2.2%	31.6µM*	-7.2%[59 µM]
Cc1ccc(S(=O)(=O)N2CCN(CC3CC4C=CC3C4)CC2)cc1 (stereo not drawn)	0.794µM*	17.8µM*	28.2µM*	·	?	7.94µM*
C/C=C(\C=C\[C@@H](C)C/C=C/CC/C=C/C=C\C[C@@H](OC)/C(C)=C\C=C(C)C)CC(=O)O	·	·	·	·	0.9%	·
CCOC(=O)c1c(NC(=O)c2ccc(S(=O)(=O)N3CCOCC3)cc2)sc2c1CCN(C)C2	-20.1%	?	15.5%	-3.1%	-20.5%	50.1µM*
COc1ccccc1NC(=O)Cc1cccc2ccccc12	11.6%	8.0%	82.1%	-6.0%[2.29 µM]	-1.4%	0.7%[0.501 µM]
CCCCOc1ccc(OCCCN2CCOCC2)cc1	-17.9%	-37.1%	25.4%	-8.9%	-5.1%	-37.3%[2.33 µM]
CCOC(=O)N1CCN(CC(=O)NC(=O)Nc2ccc3c(c2)OCCO3)CC1	-9.7%	0.9%	44.9%	12.4%	·	50.1µM*
O=C(NC(=S)NNC(=O)c1ccc(Cl)cc1Cl)c1cccnc1	44.7µM*	5.0%	-13.3%	12.1%	44.7µM*	2.24µM*
O=C(c1ccccc1Cl)N1CCN(C(=O)C2CCCO2)CC1 (stereo not drawn)	-5.2%	0.8%	27.8%	-3.8%	·	3.0%
Cc1ccc(Cl)c(OCC(=O)Nc2cccnc2)c1	-7.8%	?	5.0%	·	8.6%	20.5%
CCNc1ncc2nc(-c3ccccc3)c(=O)n(Cc3cccs3)c2n1	·	·	·	·	16.6%	-4.0%[0.501 µM]
COc1cccc(NC(=S)/C(=C(\[O-])c2cc(C)n(-c3ccccc3F)c2C)[n+]2ccc(N(C)C)cc2)c1	25.1µM*	39.8µM*	-18.0%	·	-16.2%	35.5µM*
CN1CCN(S(=O)(=O)c2cccc(C(=O)Nc3sc4c(c3C(N)=O)CCCC4)c2)CC1	-22.0%	9.0%	-5.3%	1.1%	56.2µM*	?
COc1ccc(C2C=C(c3cccs3)Nc3nc(CCCO)nn32)cc1 (stereo not drawn)	·	?	·	-6.2%	15.8µM*	39.8µM*
CCOc1ccc(NS(=O)(=O)c2ccc3[nH]cc(C(=O)N(C)C4CCCCC4)c(=O)c3c2)cc1	-11.2%	-16.1%	14.2%	·	·	?
Nc1ccc(-c2n[nH]c(=O)c3ccccc23)cc1N	-32.1%	-11.5%	-11.0%	-17.9%[11.4 µM]	14.1µM*	8.91µM*
Cc1ccccc1Oc1ccc2c(c1)[C@@H]1C[C@H]3[C@@H](C(=O)N1CC2)[C@H](C)ON3C	-17.4%	·	26.1%	·	·	·
CC1CN(c2ccc([N+](=O)[O-])cn2)CC(C)O1 (stereo not drawn)	-14.8%	1.5%	5.3%	7.9%	1.6%	-0.7%
CC(C)Oc1ccc(C(=O)Nc2ccc3c(c2)n(C)c(=O)n3C)cc1	-8.6%	?	49.2%	3.4%	14.1%	-2.2%
FC(F)(F)c1cccc(N2CCN(CC3CC4C=CC3C4)CC2)c1 (stereo not drawn)	-28.5%	?	24.9%	-6.3%	-25.2%	?
COc1cc(C#N)ccc1OC(=O)c1cccc(S(=O)(=O)N2CCN(C)CC2)c1	-6.2%	10.9%	17.7%	-3.5%	·	50.1µM*
Fc1ccc(-c2n[nH]c(=S)n2CC2CCCO2)cc1 (stereo not drawn)	-3.8%[11.4 µM]	-37.4%	6.2%	·	-25.9%	2.82µM*
SMILES	JMJD2A Tudor inh	BAZ2B block	HP1b chromo inh	L3MBTL1 block	Sfp PPTase inh	G9a block
O=S(=O)(c1ccc(Cl)cc1)N1CCOCC1	-3.5%	·	24.6%	·	·	·
Cn1c(=O)c2c(-c3ccccc3)n(CCCN3CCOCC3)cc2n(C)c1=O	-30.8%	-29.2%	1.2%	·	21.3%	-6.7%[12.7 µM]
CC(=O)Nc1c(O)c2ccccc2[nH]c1=O	10.8%	2.0%	47.2%	1.6%	17.8µM*	50.1µM*
CCN(C(=O)C(C)N1C(=O)/C(=C/c2ccco2)SC1=S)C1CCS(=O)(=O)C1 (stereo not drawn)	56.2µM*	44.7µM*	?	·	15.8µM*	20µM*
COc1ccc(C2CC(c3ccccc3)Oc3cc4c(cc32)OCO4)cc1 (stereo not drawn)	35.5µM*	·	?	·	44.7µM*!	·
CCOC(=O)c1cc(S(=O)(=O)N2CCN(c3ccc(C)cc3C)CC2)[nH]n1	?	50.1µM*	-2.4%[57 µM]	·	·	3.98µM*
O=C(c1ccco1)N1CCN(S(=O)(=O)c2ccc(Br)cc2)CC1	5.0%	-1.2%	42.3%	·	10.9%	11.6%
CCOc1cc(/C=C2\N=C(SC)SC2=O)cc([N+](=O)[O-])c1OC(C)=O	-11.0%[11.4 µM]	17.8µM*	44.7µM*	?	?	14.1µM*
O=C(Cc1ccc(Br)cc1)N1CCN(C(=O)c2ccco2)CC1	-2.8%	-0.3%	13.2%	·	2.5%	8.1%
Cc1ccc(CN2CCN(C(=O)c3ccncc3)CC2)cc1	7.94µM*	22.4µM*	?	1.6%	?	8.91µM*
O=C(Oc1cccc2cccnc12)c1ccco1	-17.0%	70.8µM*	27.9%	-9.4%	-22.1%	25.8%[59 µM]
CC(C)NC(=O)C(=O)NNC(=O)CCc1ccccc1	14.1µM*	-38.8%	19.9%	-4.2%	-6.0%	?
CC(C)(C)C(=O)NC(=S)Nc1sc2c(c1C#N)CCCCC2	-13.0%	-34.2%	4.0%	-12.9%	44.7µM*	?
CCCCCCCCCC(=O)NO	·	·	·	·	-2.4%	6.5%[12.7 µM]
C/C(=N\Nc1ccc(Cl)c(Cl)c1)c1ccc(-n2ccnc2)cc1	-31.2%	?	13.3%	-15.6%	-18.7%	11.2µM*
Cc1coc2c(C)c3oc(=O)c(CCC(=O)N[C@@H](C)C(=O)N[C@@H](Cc4ccccc4)C(=O)O)c(C)c3cc12	89.1µM*	?	-21.7%	·	-6.3%	·
CO[C@H]1COC(=O)C/C=C\[C@@H](C)[C@H](OC)COC(=O)[C@H]2CCCN2C(=O)C/C=C\[C@@H]1C	·	·	·	·	4.2%	·
